Experimental data: PubChem BioAssay (Tox21)
Results filed as inconclusive are left out. Activity calls are given as the source filed them. Unless noted, calls follow the shape of the full dose curve.

Key:
[1] = Nuclear factor erythroid 2-related factor 2/antioxidant responsive element (Nrf2/ARE) small molecule agonists: qHTS cell viability counter screen in human keratinocytes (AID 1919968; active = well fitted curve in the direction sought with a large enough effect in the repeat runs; an effect the other way counts as inactive or inconclusive; also: nearly all actives have a fitted effect of over 55% in size; also: potency is read from the fitted curve at half-maximal effect)
In short: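 Measured as CellTiter-Fluor fluorescence, this readout tracks cytotoxicity in the same wells as the ARE-luciferase screen. HaCaT reporter cells (1,500/well) received compounds after a 5 h pre-incubation and were exposed for 23 h.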

[2] = Nuclear factor erythroid 2-related factor 2/antioxidant responsive element (Nrf2/ARE) small molecule agonists: luciferase reporter gene qHTS assay in human keratinocytes (AID 1919969); also: nearly all actives have a fitted effect of over 35% in size
[3] = biological target: Gonadotropin-releasing hormone receptor (Homo sapiens) (UniProt P30968); experiment: Human gonadotropin-releasing hormone receptor (GnRHR) small molecule agonists, calcium flux assay in GnRHR-HEK293 cells (AID 1920063); also: nearly all actives have a fitted effect of over 35% in size
Gonadotropin-releasing hormone receptor (Homo sapiens), sequence (P30968 whole entry, looked up): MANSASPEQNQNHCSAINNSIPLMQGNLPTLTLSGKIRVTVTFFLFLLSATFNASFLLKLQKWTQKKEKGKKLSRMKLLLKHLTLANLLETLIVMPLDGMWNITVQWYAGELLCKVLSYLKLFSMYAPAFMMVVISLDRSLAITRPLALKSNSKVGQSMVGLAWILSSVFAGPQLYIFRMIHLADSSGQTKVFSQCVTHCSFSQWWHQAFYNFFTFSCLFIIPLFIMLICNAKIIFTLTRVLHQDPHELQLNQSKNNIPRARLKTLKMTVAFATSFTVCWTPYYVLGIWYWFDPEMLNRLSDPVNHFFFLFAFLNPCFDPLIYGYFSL
In short: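 Fluorescence kinetics (480 nm excitation, 540 nm emission; 3 min, 1 s steps) report calcium mobilisation in human GnRHR-HEK293 cells in agonist mode. Dye incubation: 1 h, 37 C.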

[4] = biological target: KiSS-1 receptor (Homo sapiens) (UniProt Q969F8); experiment: Human kisspeptin (KISS1R) small molecule agonists, calcium flux assay in KISS1R-HEK293 cells (AID 1920064; active = well fitted curve in the direction sought with a large enough effect in the repeat runs; an effect the other way counts as inactive or inconclusive)
KiSS-1 receptor (Homo sapiens), sequence (Q969F8 whole entry, looked up): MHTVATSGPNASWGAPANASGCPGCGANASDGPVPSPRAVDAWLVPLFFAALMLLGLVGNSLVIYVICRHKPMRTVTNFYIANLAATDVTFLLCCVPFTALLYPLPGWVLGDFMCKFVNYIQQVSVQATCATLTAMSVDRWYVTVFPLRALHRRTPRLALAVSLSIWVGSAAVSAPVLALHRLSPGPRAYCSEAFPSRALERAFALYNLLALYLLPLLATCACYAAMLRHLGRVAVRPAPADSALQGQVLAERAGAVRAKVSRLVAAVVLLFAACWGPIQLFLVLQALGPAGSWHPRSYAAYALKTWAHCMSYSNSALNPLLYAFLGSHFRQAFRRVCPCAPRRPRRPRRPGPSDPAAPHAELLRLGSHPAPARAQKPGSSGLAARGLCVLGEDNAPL
In short: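 Measures KISS1R agonism through calcium-sensitive dye fluorescence in stably transfected HEK293 cells, read for 3 min after pin-tool compound delivery; 15-point titrations in triplicate.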

[5] = G protein-coupled receptor (GPCR) small molecule agonists, calcium flux assay: HEK293 wild type cell line counter screen (AID 1920065)
In short: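 Readout: fluorescence at 480 nm excitation/540 nm emission, sampled at 1 s intervals for 3 min. Cells had been cultured 18 h, then dye-loaded 1 h at 37 C before compound or ATP addition.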

[6] = p53 small molecule agonists, cell-based qHTS assay with human liver microsomes (AID 1963577);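 also: p53 response element beta-lactamase reporter cells with liver microsomes plus NADPH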
In short: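 With metabolic activation: human liver microsomes (0.5 mg/mL final) plus NADPH (0.5 mg/mL final) added alongside compounds to p53RE-bla cells; 16 h 37 C exposure; beta-lactamase read by LiveBLAzer fluorescence.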

[7] = p53 small molecule agonists, cell-based qHTS assay with rat liver microsomes (AID 1963578)
In short: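 Metabolic activation by rat liver microsomes and NADPH, each 0.5 mg/mL final, added right after compounds to p53RE-bla reporter cells (4,000/well, plated 5 h earlier). 16 h at 37 C, then LiveBLAzer substrate for 2 h at room temperature in the dark; fluorescence read-out.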

[8] = p53 small molecule agonists, cell-based qHTS assay with human liver microsomes: qHTS cell viability counter screen (AID 1963579); also: nearly all actives have a fitted effect of over 45% in size
In short: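 Metabolic activation used human liver microsomes and NADPH, both 0.5 mg/mL final, over 16 hours at 37 C on p53RE-bla cells (4,000/well). Cytotoxicity measured by CellTiter-Glo luminescence, 30 min at room temperature.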

[9] = p53 small molecule agonists, cell-based qHTS assay with rat liver microsomes: qHTS cell viability counter screen (AID 1963580); also: nearly all actives have a fitted effect of over 45% in size
In short: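 Viability is assessed in parallel with the p53 reporter read: HCT-116 p53RE-bla cells receive compounds plus rat microsomes and NADPH (0.5 mg/mL final apiece), incubate 16 h at 37 C, and then CellTiter-Glo luminescence is recorded.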

[10] = p53 small molecule agonists, cell-based qHTS assay: qHTS cell viability counter screen (AID 1963581); also: nearly all actives have a fitted effect of over 45% in size
In short: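 In the same plates used for the p53 bla reporter, HCT-116 cells given compounds for 16 h at 37 C received CellTiter-Glo; luminescence was recorded 30 min later at room temperature.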

[11] = p53 small molecule agonists, cell-based qHTS assay (AID 1963582; active = well fitted activation curve with a large enough effect in the signal ratio in the repeat runs, not every such curve was filed as active; the % refers to the signal ratio; also: potency is read from the fitted curve at half-maximal effect)
In short: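 Compounds are pin-transferred in DMSO onto p53RE-bla cells and incubated 16 h at 37 C. The B/G FRET beta-lactamase substrate is then applied for 2 h at RT and fluorescence recorded.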

[12] = biological target: 5-hydroxytryptamine receptor 2A (Homo sapiens) (UniProt P28223); experiment: 5-hydroxytryptamine receptor 2A (HTR2A) small molecule agonists, cell-based qHTS assay (AID 1963587); also: nearly all actives have a fitted effect of over 30% in size; also: potency is read from the fitted curve at half-maximal effect
5-hydroxytryptamine receptor 2A (Homo sapiens), sequence (P28223 whole entry, looked up): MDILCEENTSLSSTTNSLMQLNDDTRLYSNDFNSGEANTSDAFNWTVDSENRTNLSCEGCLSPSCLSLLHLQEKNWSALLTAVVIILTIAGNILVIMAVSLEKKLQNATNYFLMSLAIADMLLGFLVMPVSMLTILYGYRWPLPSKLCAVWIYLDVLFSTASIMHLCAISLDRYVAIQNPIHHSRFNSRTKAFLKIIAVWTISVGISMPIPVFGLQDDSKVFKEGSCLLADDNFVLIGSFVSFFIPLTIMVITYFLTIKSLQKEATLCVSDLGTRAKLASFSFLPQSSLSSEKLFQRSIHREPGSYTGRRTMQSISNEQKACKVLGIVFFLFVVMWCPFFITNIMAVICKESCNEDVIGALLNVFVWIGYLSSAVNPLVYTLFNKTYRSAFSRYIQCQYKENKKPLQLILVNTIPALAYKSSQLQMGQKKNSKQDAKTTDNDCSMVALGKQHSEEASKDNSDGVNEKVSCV
In short: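 CHO cells stably expressing human HTR2A, plated 18 h, loaded with calcium dye 1 h at 37 C. Agonist mode: compounds added and intracellular calcium fluorescence recorded kinetically for 2 min at 1 sec intervals.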

[13] = biological target: Muscarinic acetylcholine receptor M1 (Homo sapiens) (UniProt P11229); experiment: Cholinergic receptor muscarinic 1 (CHRM1) small molecule antagonists, cell-based qHTS assay (AID 1963588); also: nearly all actives have a fitted effect of over 40% in size
Muscarinic acetylcholine receptor M1 (Homo sapiens), sequence (P11229 whole entry, looked up): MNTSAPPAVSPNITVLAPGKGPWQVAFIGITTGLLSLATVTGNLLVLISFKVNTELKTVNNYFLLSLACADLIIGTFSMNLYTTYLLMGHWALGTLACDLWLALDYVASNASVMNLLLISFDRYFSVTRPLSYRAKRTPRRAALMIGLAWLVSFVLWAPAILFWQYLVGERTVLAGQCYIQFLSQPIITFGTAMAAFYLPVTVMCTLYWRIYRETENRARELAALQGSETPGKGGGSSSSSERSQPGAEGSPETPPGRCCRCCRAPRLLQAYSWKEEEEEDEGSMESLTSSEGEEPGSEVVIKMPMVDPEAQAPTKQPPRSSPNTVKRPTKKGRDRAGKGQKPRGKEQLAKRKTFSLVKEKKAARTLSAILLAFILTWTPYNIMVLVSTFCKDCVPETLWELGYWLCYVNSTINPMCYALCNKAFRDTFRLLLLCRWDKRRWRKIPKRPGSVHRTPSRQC
In short: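 CHRM1-CHO calcium-flux assay, antagonist mode. Cells were seeded 18 h, dye-loaded 1 h at 37 C and given compound for 5 min at RT, then acetylcholine was added at 50nM. FDSS fluorescence was read 3 min; 15 concentrations, three runs.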

[14] = biological target: Muscarinic acetylcholine receptor M1 (Homo sapiens) (UniProt P11229); experiment: Cholinergic receptor muscarinic 1 (CHRM1) small molecule agonists, cell-based qHTS assay (AID 1963589); also: nearly all actives have a fitted effect of over 35% in size
In short: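 Each compound was tested at 15 concentrations across three independent runs on dye-loaded CHO cells stably expressing human CHRM1, reading intracellular calcium fluorescence kinetically at 1 sec intervals.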

[15] = cAMP Responsive Elements (CRE) small molecule agonists, cell-based qHTS assay (AID 1963590)
In short: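 Cell line: CRE-bla HEK 293T; medium DMEM/10% dialyzed FBS/0.1 mM NEAA/1 mM pyruvate/25 mM HEPES; 3 h compound exposure; beta-lactamase FRET readout after 2 h substrate loading at RT.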

[16] = cAMP Responsive Elements (CRE) small molecule antagonists, cell-based qHTS assay (AID 1963591; active = well fitted inhibition curve with a large enough effect in the signal ratio in the repeat runs, not every such curve was filed as active; the % refers to the signal ratio)
In short: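 Inhibition of NKH477-driven (0.25 uM final) CRE-beta-lactamase signal in HEK293T cells, 3 h compound exposure at 37 °C, detected by FRET substrate fluorescence.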

[17] = biological target: Beta-2 adrenergic receptor (Homo sapiens) (UniProt P07550); experiment: Adrenergic beta2 receptor (ADRB2) small molecule antagonists, cell-based qHTS assay (AID 1963592); also: series mostly up to about 92 µM; nearly all actives have a fitted effect of over 50% in size
Beta-2 adrenergic receptor (Homo sapiens), sequence (P07550 whole entry, looked up): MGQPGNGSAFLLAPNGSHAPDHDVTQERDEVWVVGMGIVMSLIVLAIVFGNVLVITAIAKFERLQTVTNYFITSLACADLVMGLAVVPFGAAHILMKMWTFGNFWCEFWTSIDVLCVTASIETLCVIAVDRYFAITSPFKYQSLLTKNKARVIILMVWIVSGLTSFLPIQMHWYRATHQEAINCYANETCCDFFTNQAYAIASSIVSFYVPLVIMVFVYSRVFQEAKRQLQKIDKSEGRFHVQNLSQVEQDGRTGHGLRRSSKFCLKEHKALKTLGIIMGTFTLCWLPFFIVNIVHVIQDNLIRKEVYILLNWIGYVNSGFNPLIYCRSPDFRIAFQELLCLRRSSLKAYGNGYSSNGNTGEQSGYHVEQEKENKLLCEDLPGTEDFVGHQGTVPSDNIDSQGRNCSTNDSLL
In short: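 Cells (CHO, stable ADRB2 overexpression) incubated 18-20hr at 37C; compounds added from DMSO; agonist mix (1nM isoproterenol, 100uM IBMX, 25uM Ro-20-1724) added; 0.5hr RT; d2-cAMP and anti-cAMP-cryptate added; 1hr RT; 665/615 nm read.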

[18] = biological target: D(2) dopamine receptor (Homo sapiens) (UniProt P14416); experiment: Dopamine D2 receptor (DRD2) small molecule agonists, cell-based qHTS assay (AID 1963594); also: nearly all actives have a fitted effect of over 35% in size; also: potency is read from the fitted curve at half-maximal effect
D(2) dopamine receptor (Homo sapiens), sequence (P14416 whole entry, looked up): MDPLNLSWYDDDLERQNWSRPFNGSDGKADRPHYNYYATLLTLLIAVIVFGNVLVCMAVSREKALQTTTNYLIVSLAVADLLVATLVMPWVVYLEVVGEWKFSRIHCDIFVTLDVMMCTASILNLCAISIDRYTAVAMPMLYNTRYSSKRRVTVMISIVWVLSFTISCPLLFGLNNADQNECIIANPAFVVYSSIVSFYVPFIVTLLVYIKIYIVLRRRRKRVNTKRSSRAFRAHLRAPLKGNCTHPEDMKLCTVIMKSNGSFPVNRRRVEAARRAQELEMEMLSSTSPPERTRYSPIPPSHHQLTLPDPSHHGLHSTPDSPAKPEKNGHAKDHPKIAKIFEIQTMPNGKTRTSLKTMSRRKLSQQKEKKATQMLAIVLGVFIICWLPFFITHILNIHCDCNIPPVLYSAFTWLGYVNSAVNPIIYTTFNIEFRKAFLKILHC
In short: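 HEK293 cells stably expressing human DRD2, pre-treated with PDE inhibitor Ro20-1724 (0.1 mM final) and compound 10 min at room temperature, then stimulated with NKH477 (200nM […]) for 30 min. cAMP read by HTRF (665/620 nm).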

[19] = biological target: D(2) dopamine receptor (Homo sapiens) (UniProt P14416); experiment: Dopamine D2 receptor (DRD2) small molecule antagonists, cell-based qHTS assay (AID 1963595; active = well fitted inhibition curve with a large enough effect in the signal ratio in the repeat runs, with a control signal flat; the % refers to the signal ratio)
In short: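 HEK293 cells stably expressing DRD2, preincubated with 0.1 mM Ro20-1724 and compounds 10 min, were stimulated with 200 nM NKH477 plus 12 nM quinpirole for 30 min at room temperature; cAMP measured by HTRF (665/620 nm).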

Measured: Potency

CC1(C)C(/C=C(\Cl)C(F)(F)F)C1C(=O)OC(C#N)c1cccc(Oc2ccccc2)c1 (centres undefined)
inactive: [1] | [2] | [3] | [4] | [5] | [6] | [7] | [8] | [9] | [10] | [11] | [12] | [13] | [14] | [15] | [16] | [17] | [18] | [19]

Cn1c(CCCC(=O)O)nc2cc(N(CCCl)CCCl)ccc21
inactive: [1] | [2] | [3] | [4] | [5] | [6] | [7] | [8] | [9] | [10] | [11] | [12] | [13] | [14] | [15] | [17] | [19]

ClC(Cl)=C(Cl)Cl
inactive: [1] | [2] | [3] | [4] | [5] | [6] | [7] | [8] | [9] | [10] | [11] | [12] | [13] | [14] | [16] | [17] | [18] | [19]

O=C(Cc1ccccc1)OCCc1ccccc1
inactive: [1] | [2] | [3] | [4] | [5] | [6] | [7] | [8] | [9] | [10] | [11] | [12] | [14] | [15] | [16] | [18] | [19]

COc1cc(C=O)cc2c1[C@H](COC(N)=O)[C@]1(OC(C)=O)ON2C[C@H]2[C@@H]1N2C(C)=O
inactive: [2] | [3] | [4] | [5] | [6] | [7] | [8] | [9] | [10] | [12] | [13] | [14] | [15] | [17] | [18] | [19]
active: [1] 9.69 µM | [11] 3.63 µM

CCN(CC)CCOC(=O)C(O)(c1ccccc1)c1ccccc1
inactive: [1] | [2] | [3] | [4] | [5] | [6] | [7] | [8] | [9] | [10] | [11] | [15] | [16] | [17] | [18] | [19]
active: [12] 1.34 µM

ClCC(Cl)Cl
inactive: [1] | [2] | [3] | [4] | [5] | [6] | [7] | [8] | [9] | [10] | [11] | [15] | [16] | [17] | [19]

COc1ccc(C=O)cc1O
inactive: [1] | [2] | [3] | [4] | [5] | [6] | [7] | [8] | [9] | [10] | [11] | [12] | [14] | [15] | [17] | [18] | [19]

CC1NCCOC1c1ccccc1 (centres undefined)
active: [18] 14.1 µM
inactive: [1] | [2] | [3] | [4] | [5] | [6] | [7] | [8] | [9] | [10] | [11] | [13] | [14] | [15] | [17] | [19]

CC/C(=N\OC/C=C/Cl)C1=C(O)CC(C2CCOCC2)CC1=O (centres undefined)
inactive: [1] | [2] | [3] | [4] | [5] | [6] | [7] | [8] | [9] | [10] | [11] | [12] | [13] | [14] | [17] | [18] | [19]

c1ccc2c(c1)CCNC2
inactive: [1] | [2] | [3] | [4] | [5] | [6] | [7] | [8] | [9] | [10] | [11] | [12] | [13] | [14] | [15] | [16] | [17] | [18] | [19]

NC(=O)C(Cl)Cl
inactive: [1] | [2] | [3] | [4] | [5] | [6] | [7] | [8] | [9] | [10] | [11] | [12] | [13] | [14] | [15] | [16] | [17] | [18] | [19]

CC(C)(C)NCC(O)c1ccccc1Cl (centres undefined)
inactive: [1] | [2] | [3] | [4] | [5] | [6] | [7] | [8] | [9] | [10] | [11] | [12] | [14] | [16] | [17]

C=CCC1([C@H](C)CCC)C(=O)NC(=O)NC1=O
inactive: [1] | [2] | [3] | [4] | [5] | [6] | [7] | [8] | [9] | [10] | [11] | [15] | [16] | [17] | [18] | [19]

O=C(O)c1ccc2[nH]cc(CCCCN3CC=C(c4ccccc4)CC3)c2c1
inactive: [1] | [2] | [3] | [4] | [5] | [6] | [7] | [8] | [9] | [10] | [11] | [13] | [14] | [17] | [19]
active: [18] 0.0084 µM

CC(Cc1ccccc1)N(C)Cc1ccco1 (centres undefined)
inactive: [1] | [2] | [3] | [4] | [5] | [6] | [7] | [8] | [9] | [10] | [11] | [12] | [13] | [14] | [15] | [18] | [19]
